Data on 31 compounds can be found in PubChem BioAssay AID488851 (National Center for Advancing Translational Sciences (NCATS), 2010).

Records with an inconclusive call do not appear. Values without a mark were called inactive. The source made the active and inactive calls. Calls come from the whole dose curve; as a rule, active = well fitted activation curve with a large enough effect; inconclusive = small, poorly fitted or top-dose-only effect; inactive = flat fitted curve, though single readings scatter.

For this assay, the target named is Lysosomal acid glucosylceramidase (Homo sapiens) (UniProt P04062). The assay can be described thus: qHTS Assay for Inhibitors and Activators of N370S glucocerebrosidase as a Potential Chaperone Treatment of Gaucher Disease: Purified Non-mutant Confirmation for Probe SAR. The conditions noted are these: purified GC, 4MU-beta-glucoside fluorescence, 40 min; series mostly up to 57.5 µM; activity change, negative = inhibition: at the top concentration. The text has this: NIH Chemical Genomics Center [NCGC] NIH Molecular Libraries Probe Production Centers Network [MLPCN] MLPCN Grant: MH086442-01 Assay Submitter (PI): Wei Zheng Glucocerebrosidase (GC) catalyzes the hydrolysis of beta-glucocerebroside to glucose and ceramide in lysosomes. Mutations in the glucocerebrosidase gene result in Gaucher disease, an autosomal recessive lysosomal storage disorder. Many of the mutations encountered in patients with Gaucher disease are missense alterations that may cause misfolding, decreased stability and/or mistrafficking of this lysosomal protein. […] These inhibitors include iminosugar analogs and three non-iminosugar inhibitors identified from a previous HTS of 62,000 compounds with the wild type recombinant enzyme. However, the enhancement of enzyme activity by the chaperone action of an enzyme inhibitor must be balanced against the direct inhibition of the enzyme. An enzyme activator could also function as a chaperone by binding to the enzyme and helping to correct its misfolding and mistrafficking. While activators for GC have not yet been identified, they may have better therapeutic potential than inhibitors. Therefore the discovery and development of chemical activators may provide a new strategy for the chaperone therapy. We have optimized a new assay using N370S mutant GC derived from the spleen of a Gaucher patient. […] In addition, the MLPCN compound library has expanded, which increases the chance of finding new and better probes. This assay characterizes compound activity using purified wildtype enzyme instead of mutant enzyme from tissue homogenate. Compound activity differences may be due to the absence of endogenous cofactors found in tissue homogenate as well as inherent differences in enzyme stability and catalytic activity between the N370S and wildtype forms of the protein.
Chain of Lysosomal acid glucosylceramidase (Homo sapiens) (P04062 whole entry, looked up): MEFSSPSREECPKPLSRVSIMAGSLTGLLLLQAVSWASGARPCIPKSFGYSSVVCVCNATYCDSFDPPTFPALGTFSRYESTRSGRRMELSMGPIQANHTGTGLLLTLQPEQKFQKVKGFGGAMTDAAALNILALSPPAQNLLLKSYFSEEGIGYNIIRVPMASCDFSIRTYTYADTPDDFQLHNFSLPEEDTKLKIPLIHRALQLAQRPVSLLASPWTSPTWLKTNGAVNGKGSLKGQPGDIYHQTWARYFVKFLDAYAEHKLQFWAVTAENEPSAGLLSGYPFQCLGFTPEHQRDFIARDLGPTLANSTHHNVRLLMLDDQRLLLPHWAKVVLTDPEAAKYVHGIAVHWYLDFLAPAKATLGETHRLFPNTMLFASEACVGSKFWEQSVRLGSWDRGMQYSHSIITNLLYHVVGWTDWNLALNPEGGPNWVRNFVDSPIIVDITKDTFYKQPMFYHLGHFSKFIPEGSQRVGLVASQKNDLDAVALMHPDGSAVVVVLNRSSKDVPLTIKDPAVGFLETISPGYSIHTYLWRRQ
NCGC Assay Protocol Summary: This is a fluorogenic enzyme assay with 4-methylumbelliferyl-beta-D-glucopyranoside as the substrate and purified wildtype glucocerebrosidase as the enzyme preparation. Upon the hydrolysis of this fluorogenic substrate, the resulting product, […] which can be detected by a standard fluorescence plate reader. Data were normalized to the controls for basal activity (without enzyme) and 100% activity (with enzyme). The AC50 values were determined from concentration-response data modeled with the standard Hill equation. Assay buffer: 50 mM citric acid (titrated with potassium phosphate to pH 5.0), 100 mM potassium chloride, 10 mM sodium chloride, 1 mM magnesium chloride, 0.01% Tween-20. 1536-well assay protocol: (1) Add 2 ul/well of glucocerebrosidase enzyme solution (5 nM final) (2) Add 23 nL compounds in DMSO solution. The final titration was 0.5 nM to 58 uM. (3) Add 2 ul of substrate (1 mM final) (4) Incubate at 37C for 40 min. (5) Add 2 ul stop solution (1M NaOH and 1M Glycine mixture, pH 10) (6) Detect the assay plate in a ViewLux plate reader (PerkinElmer) with Ex=365 nm and Em=440nm. Keywords: Glucocerebrosidase, beta-glucosidase, Gaucher Disease, pharmacological chaperone, chaperone therapy, high throughput screening, glucocerebrosidase inhibitor, MLSMR, MLSCN, NIH Roadmap, qHTS and NCGC
Background: In qHTS, concentration-response curves come from the screen itself.
Turning to `CNC(=O)c1cnn2c(C)cc(C)nc12`, the “activity change, negative = inhibition” value was -2.54%.

`Cc1cc(C)n2ncc(C(=O)Nc3ccccc3)c2n1`: the Potency is 7.3 µM (active).

`Cc1cc(C)n2ncc(C(=O)Nc3ccc(C)c(C)c3)c2n1`: the Potency was 5.8 µM (active).

`Cc1cc(C)n2ncc(C(=O)NCc3ccccc3)c2n1`: the Potency was 32.6 µM (active).

On to `Cc1cc(C)n2ncc(C(=O)Nc3ccccc3C)c2n1`, for which the Potency was 13 µM (active).

As to `Cc1ccc(NC(=O)c2cnn3c(C)cc(C)nc23)c(C)c1`, the Potency is 20.6 µM (active).

`Cc1cc(C)n2ncc(C(=O)Nc3ccc4c(c3)OCCO4)c2n1`: the Potency is 16.3 µM (active).

In the case of `COc1ccc(NC(=O)c2cnn3c(C)cc(C)nc23)cc1`, the Potency is 16.3 µM (active).

Take `COc1ccc(NC(=O)c2cnn3c(C)cc(C)nc23)cc1OC`: the “activity change, negative = inhibition” value is 21.2%.

For the compound `Cc1ccc(NC(=O)c2cnn3c(C)cc(C)nc23)cc1`, the Potency is 9.19 µM (active).

With `CC(=O)c1cccc(NC(=O)c2cnn3c(C)cc(C)nc23)c1`, the Potency is 32.6 µM (active).

For `Cc1cc(C)n2ncc(C(=O)Nc3ccncc3)c2n1`, the “activity change, negative = inhibition” value was 1.71%.

As for `Cc1cccc(NC(=O)c2cnn3c(C)cc(C)nc23)c1`, the Potency was 16.3 µM (active).

Turning to `Cc1cc(C)n2ncc(C(=O)N3CCCC3)c2n1`, the “activity change, negative = inhibition” value is 2.31%.

Turning to `Cc1cc(C)n2ncc(C(=O)NC3CCCCC3)c2n1`, the Potency was 11.6 µM (active).

For `Cc1cc(C)n2ncc(C(=O)NC3CCC(C(C)(C)C)CC3)c2n1` (stereo unspecified), the Potency was 13 µM (active).

Regarding `COc1ccc(NC(=O)c2cnn3c(C)cc(C)nc23)cc1Cl`, the Potency is 20.6 µM (active).

As for `Cc1cc(C)n2ncc(C(=O)Nc3ccc(Br)cc3)c2n1`, the Potency is 16.3 µM (active).

For the compound `C#Cc1ccc(NC(=O)c2cnn3c(C)cc(C)nc23)cc1`, the Potency is 5.17 µM (active).

As for `Cc1cc(C)n2ncc(C(=O)Nc3ccc(C(F)(F)F)cc3)c2n1`, the Potency was 6.51 µM (active).

As for `Cc1cc(C)n2ncc(C(=O)Nc3cccc(C#N)c3)c2n1`, the “activity change, negative = inhibition” value is 5.68% [at 19 µM].

As for `Cc1cc(C)n2ncc(C(=O)Nc3ccc(S(C)(=O)=O)cc3)c2n1`, the “activity change, negative = inhibition” value was 8.37%.

Consider `Cc1cc(C)n2ncc(C(=O)NCc3ccco3)c2n1`, for which the Potency was 23.1 µM (active).

Take `O=C(Nc1ccccc1Sc1ccccc1)c1cnn2c1NC(=C1CC1)C=C2C(F)F`: the Potency is 32.6 µM (active).

For the compound `Cc1cc(C)n2ncc(C(=O)Nc3ccc4c(c3)OCO4)c2n1`, the Potency was 10.3 µM (active).

As to `CC(=O)c1ccc(NC(=O)c2cnn3c(C)cc(C)nc23)cc1`, the “activity change, negative = inhibition” value was 20.5%.

`Cc1cc(C)n2ncc(C(=O)Nc3ccc4c(c3)CCC4)c2n1`: the Potency was 10.3 µM (active).

Take `CCc1ccc(NC(=O)c2cnn3c(C)cc(C)nc23)cc1`: the Potency is 11.6 µM (active).

For `Cc1cc(C)n2ncc(C(=O)NC(C)C)c2n1`, the Potency was 41.1 µM (active).

As for `CC(=O)Nc1ccccc1NC(=O)c1cnn2c(C)cc(C)nc12`, the “activity change, negative = inhibition” value was 13.3%.

For `COc1ccc(NC(=O)c2cnn3c(C)cc(C)nc23)cc1F`, the Potency is 13 µM (active).
